According to PubChem BioAssay (EPA / NIEHS):
Results filed as inconclusive are left out. Where a structure was tested more than once in an assay, its records may differ in their call. The source made the active and inactive calls. Rule for the calls, unless noted: active = hit-call score of the fitted dose curve at least 0.9, where 1 is the maximum; inactive = score below 0.9.

Tests used:
[1] = biological target: Nuclear respiratory factor 1 (Homo sapiens) (UniProt Q16656); assay: ATG_NRF1_CIS: Attagene CIS-FACTORIAL HepG2 Assay for human Nuclear Respiratory Factor 1 (NRF1) Orphan Gene (AID 2282987); conditions: HepG2 NRF1 cis-element reporter, Attagene multiplex; actives raise or lower the signal
Nuclear respiratory factor 1 (Homo sapiens), sequence (Q16656 whole entry, looked up): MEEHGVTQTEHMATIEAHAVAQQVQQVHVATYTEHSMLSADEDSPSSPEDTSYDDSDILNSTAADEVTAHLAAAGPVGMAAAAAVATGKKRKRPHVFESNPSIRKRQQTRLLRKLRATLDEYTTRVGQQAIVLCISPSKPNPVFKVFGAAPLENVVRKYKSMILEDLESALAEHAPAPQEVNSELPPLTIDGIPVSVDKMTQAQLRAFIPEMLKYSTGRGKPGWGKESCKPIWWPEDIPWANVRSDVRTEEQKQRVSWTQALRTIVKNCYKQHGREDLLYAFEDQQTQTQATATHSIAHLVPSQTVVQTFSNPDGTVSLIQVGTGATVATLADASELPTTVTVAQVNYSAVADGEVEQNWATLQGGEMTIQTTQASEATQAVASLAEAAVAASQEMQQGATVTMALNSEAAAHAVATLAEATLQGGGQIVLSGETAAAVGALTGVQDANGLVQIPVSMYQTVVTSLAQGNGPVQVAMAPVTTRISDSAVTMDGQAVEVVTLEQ
Method in brief: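 Endogenous factor activity was captured via cis-element-driven reporter transcripts in HepG2 cells. Following 24 h chemical treatment, transcripts were quantified by RT-PCR and capillary electrophoresis.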

[2] = ATG_NFI_CIS: Attagene CIS-FACTORIAL HepG2 Assay for human Nuclear Factor I (NFI) (AID 2282989); conditions: HepG2 cis-regulatory reporter, NFI response element transcription; actives raise or lower the signal
Method in brief: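 Endogenous TF activity in HepG2 cells transiently transfected with cis-element-driven multiplexed reporter units, read 24 h after dosing. Reporter mRNA quantified by RT-PCR, 6-FAM labelling, HpaI digestion and capillary electrophoresis; bidirectional fit versus DMSO.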

[3] = biological target: Myc proto-oncogene protein (Homo sapiens) (UniProt P01106); assay: ATG_Myc_CIS: Attagene CIS-FACTORIAL HepG2 Assay for human Myelocytomatosis (Myc) Proto-Oncogene Transcription Factor (AID 2282990); conditions: HepG2, Attagene cis-reporter transcription factor activity; actives raise or lower the signal
Myc proto-oncogene protein (Homo sapiens), sequence (P01106 whole entry, looked up, the tested form may be a part): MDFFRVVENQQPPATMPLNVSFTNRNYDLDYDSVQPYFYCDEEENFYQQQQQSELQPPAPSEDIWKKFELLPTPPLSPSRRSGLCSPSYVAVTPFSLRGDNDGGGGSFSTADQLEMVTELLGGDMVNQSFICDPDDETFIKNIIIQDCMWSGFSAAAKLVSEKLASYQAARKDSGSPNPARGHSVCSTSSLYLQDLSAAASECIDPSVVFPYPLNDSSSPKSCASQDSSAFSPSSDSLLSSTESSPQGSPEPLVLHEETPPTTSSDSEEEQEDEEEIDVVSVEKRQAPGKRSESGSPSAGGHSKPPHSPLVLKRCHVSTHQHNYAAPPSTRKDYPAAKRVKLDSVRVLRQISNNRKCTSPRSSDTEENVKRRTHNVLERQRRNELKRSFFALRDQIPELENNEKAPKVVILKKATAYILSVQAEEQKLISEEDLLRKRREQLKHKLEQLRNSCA
Method in brief: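 After 24 h chemical treatment of HepG2 cells carrying multiplexed cis-regulated reporter constructs, reporter transcripts quantified by RT-PCR and capillary electrophoresis of fluorescent fragments. Gain or loss fitted against DMSO baseline.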

[4] = ATG_NF_kB_CIS: Attagene CIS-FACTORIAL HepG2 Assay for human Nuclear Factor Kappa B (NF-kB) (AID 2282991); conditions: HepG2 Attagene cis-factorial NF-kB reporter mRNA; actives raise or lower the signal
Method in brief: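 After 24 h compound incubation, transfected HepG2 cells yield total RNA; reporter cDNA is PCR-amplified, end-labelled with 6-FAM, HpaI-digested and analysed on a genetic analyser. Endogenous factor activity, DMSO-referenced bidirectional fit.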

[5] = ATG_NRF2_ARE_CIS: Attagene CIS-FACTORIAL HepG2 Assay for human Nuclear Factor Erythroid 2 Related Factor 2 (NFR2) response to Antioxidant Response Elements (ARE) (AID 2282992); conditions: HepG2 Attagene ARE/NRF2 reporter, transcription factor activity; actives raise or lower the signal;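 for AC50: reporter mRNA level measured by RT-PCR and capillary electrophoresis fluorescence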
Method in brief: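 HepG2 cells transiently transfected with multiplexed cis-element reporter constructs, 24 h after chemical dosing; reporter mRNA quantified by RT-PCR, fluorescent primer extension, HpaI digestion and capillary electrophoresis. Bidirectional fit relative to DMSO.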

[6] = ATG_Oct_MLP_CIS: Attagene CIS-FACTORIAL HepG2 Assay for human Octamer-Binding Transcription Factor (Oct) (AID 2282993); conditions: HepG2 Attagene cis-factorial Oct reporter, mRNA; actives raise or lower the signal
Method in brief: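 HepG2 cells transiently transfected with cis-element-driven reporter transcription units (endogenous TF activity); 24 h compound exposure. Reporter mRNA quantified by RT-PCR, 6-FAM labelling, HpaI digestion and capillary electrophoresis; bidirectional fit versus DMSO baseline.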

[7] = BSK_3C_uPAR: BioMAP Diversity Plus: 3C Assay for Urokinase-type plasminogen activator receptor (uPAR) Biomarker Activity (AID 2282998); conditions: BioMAP 3C HUVEC, uPAR biomarker ELISA; actives raise or lower the signal
Method in brief: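 Primary human umbilical vein endothelial cells, 3C system; surface uPAR measured by ELISA 24 h after dosing. Cytotoxicity via SRB total protein in parallel cultures; bidirectional fit against DMSO.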

[8] = BSK_3C_VCAM1: BioMAP Diversity Plus: 3C Assay for Vascular cell adhesion molecule 1 (VCAM1) Biomarker Activity (AID 2282999); conditions: BioMAP 3C HUVEC, VCAM1 ELISA, cytokine-stimulated; actives raise or lower the signal
Method in brief: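 Endothelial cells from human umbilical vein are treated with test chemical. At 24 h, VCAM-1 is measured by ELISA, and responses in either direction are fitted relative to DMSO.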

[9] = BSK_4H_Eotaxin3: BioMAP Diversity Plus: 4H Assay for Eotaxin 3 Biomarker Activity (AID 2283000); conditions: primary human endothelial cells (HUVEC); actives raise or lower the signal;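 note: CCL26 protein level quantified by ELISA in parallel with SRB cytotoxicity check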
Method in brief: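 Chemicals were added to human umbilical vein endothelium cultures, and Eotaxin-3 was quantified by ELISA at 24 h. Values were derived by bidirectional fitting with DMSO serving as negative control and activity baseline.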

[10] = biological target: human Peroxisome Proliferator-activated Receptor alpha (PPARa), PPARA (gene 5465) (UniProt Q07869); assay: ATG_PPARa_TRANS: Attagene TRANS-FACTORIAL HepG2 Assay for human Peroxisome Proliferator-activated Receptor alpha (PPARa) (AID 2283001; active = hit-call score of the fitted dose curve at least 0.9, where 1 is the maximum)
human Peroxisome Proliferator-activated Receptor alpha (PPARa), PPARA (gene 5465), sequence (Q07869 whole entry, looked up, the tested form may be a part): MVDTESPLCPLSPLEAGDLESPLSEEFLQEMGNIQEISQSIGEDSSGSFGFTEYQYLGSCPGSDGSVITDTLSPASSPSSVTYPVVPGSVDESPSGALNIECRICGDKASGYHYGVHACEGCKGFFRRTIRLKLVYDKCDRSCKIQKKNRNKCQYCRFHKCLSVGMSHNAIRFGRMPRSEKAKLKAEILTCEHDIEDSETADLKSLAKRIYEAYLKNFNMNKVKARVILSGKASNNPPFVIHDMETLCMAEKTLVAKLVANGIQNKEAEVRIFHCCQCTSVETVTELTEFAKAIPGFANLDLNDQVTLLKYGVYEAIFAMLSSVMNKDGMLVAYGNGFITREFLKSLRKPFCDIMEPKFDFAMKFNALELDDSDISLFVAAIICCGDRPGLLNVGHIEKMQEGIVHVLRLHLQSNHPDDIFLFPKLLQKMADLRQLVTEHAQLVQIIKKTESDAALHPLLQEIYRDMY
Method in brief: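 Reporter transcripts from GAL4-UAS units in transfected HepG2 were quantified 24 h after dosing. Detection used reverse transcription, PCR, fluorescent primer extension and capillary electrophoresis, with DMSO as baseline.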

[11] = biological target: human Peroxisome Proliferator-activated Receptor delta (PPARd), PPARD (gene 5467) (UniProt Q03181); assay: ATG_PPARd_TRANS: Attagene TRANS-FACTORIAL HepG2 Assay for human Peroxisome Proliferator-activated Receptor delta (PPARd) (AID 2283002; active = hit-call score of the fitted dose curve at least 0.9, where 1 is the maximum)
human Peroxisome Proliferator-activated Receptor delta (PPARd), PPARD (gene 5467), sequence (Q03181 whole entry, looked up, the tested form may be a part): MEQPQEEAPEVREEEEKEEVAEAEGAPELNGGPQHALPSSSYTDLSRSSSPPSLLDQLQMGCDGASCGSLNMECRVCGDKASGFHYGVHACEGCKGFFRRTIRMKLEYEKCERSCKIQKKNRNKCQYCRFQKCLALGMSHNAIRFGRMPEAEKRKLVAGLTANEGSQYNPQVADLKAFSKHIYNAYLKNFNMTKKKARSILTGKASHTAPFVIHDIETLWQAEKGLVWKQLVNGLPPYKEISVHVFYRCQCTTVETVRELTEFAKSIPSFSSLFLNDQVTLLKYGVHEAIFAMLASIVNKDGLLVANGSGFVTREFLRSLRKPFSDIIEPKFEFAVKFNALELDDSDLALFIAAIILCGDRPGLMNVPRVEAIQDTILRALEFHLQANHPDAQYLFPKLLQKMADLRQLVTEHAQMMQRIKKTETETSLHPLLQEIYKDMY
Method in brief: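 Read-out is induced reporter mRNA, quantified by RT-PCR with fluorescent labelling and capillary electrophoresis after 24 h dosing. Cells are HepG2 transiently carrying multiple GAL4-UAS reporter units driven by exogenous NR-GAL4 chimeras; DMSO serves as baseline.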

[12] = read-out: Intercellular Adhesion Molecule 1 (ICAM1), ICAM1 (gene 3383); assay: BSK_3C_ICAM1: BioMAP Diversity Plus: 3C Assay for Intercellular Adhesion Molecule 1 (ICAM1) Biomarker Activity (AID 2283003); conditions: primary human endothelial cells (HUVEC); actives raise or lower the signal
Method in brief: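 Human vascular endothelial primary cells, 3C conditions, 24 h treatment. ICAM-1 by ELISA.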

[13] = biological target: Retinoic acid receptor alpha (Homo sapiens) (UniProt P10276); assay: ATG_RARa_TRANS: Attagene TRANS-FACTORIAL HepG2 Assay for human Retinoic Acid Receptor alpha (RARa) (AID 2283005; active = hit-call score of the fitted dose curve at least 0.9, where 1 is the maximum)
Retinoic acid receptor alpha (Homo sapiens), sequence (P10276 whole entry, looked up, the tested form may be a part): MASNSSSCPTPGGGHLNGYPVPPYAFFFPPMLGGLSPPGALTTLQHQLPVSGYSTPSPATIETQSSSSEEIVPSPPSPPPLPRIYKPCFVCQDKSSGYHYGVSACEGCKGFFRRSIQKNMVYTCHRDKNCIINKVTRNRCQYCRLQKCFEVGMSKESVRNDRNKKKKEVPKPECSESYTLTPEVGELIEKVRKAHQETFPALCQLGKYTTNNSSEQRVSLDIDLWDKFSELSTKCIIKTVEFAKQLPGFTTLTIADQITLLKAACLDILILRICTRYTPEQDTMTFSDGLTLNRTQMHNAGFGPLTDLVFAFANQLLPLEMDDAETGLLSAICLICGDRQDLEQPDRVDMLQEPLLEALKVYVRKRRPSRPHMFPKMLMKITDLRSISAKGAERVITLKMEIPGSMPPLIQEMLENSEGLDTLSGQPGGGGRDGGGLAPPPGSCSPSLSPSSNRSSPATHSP
Method in brief: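 Reporter transcripts, measured by RT-PCR with fluorescent labeling and capillary electrophoresis after 24 h dosing, reflect activity of an exogenous human RARa–GAL4 fusion in transiently transfected HepG2. Fitted for increase relative to DMSO.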

[14] = BSK_3C_Proliferation: Cell Proliferation Assessment in the BioMAP Diversity Plus: 3C Assay (AID 2283006); conditions: primary human endothelial cells (HUVEC);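 for AC50: potency may reflect either rise or fall in cell number versus DMSO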
Method in brief: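 Proliferation of human vascular endothelial primary cells after 48 h dosing, quantified as SRB-stained protein at 560 nm relative to DMSO.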

[15] = biological target: Nuclear receptor subfamily 1 group I member 2 (Homo sapiens) (UniProt O75469); assay: ATG_PXR_TRANS: Attagene TRANS-FACTORIAL HepG2 Assay for human Pregnane X Receptor (PXR) (AID 2283008; active = hit-call score of the fitted dose curve at least 0.9, where 1 is the maximum)
Nuclear receptor subfamily 1 group I member 2 (Homo sapiens), sequence (O75469 whole entry, looked up, the tested form may be a part): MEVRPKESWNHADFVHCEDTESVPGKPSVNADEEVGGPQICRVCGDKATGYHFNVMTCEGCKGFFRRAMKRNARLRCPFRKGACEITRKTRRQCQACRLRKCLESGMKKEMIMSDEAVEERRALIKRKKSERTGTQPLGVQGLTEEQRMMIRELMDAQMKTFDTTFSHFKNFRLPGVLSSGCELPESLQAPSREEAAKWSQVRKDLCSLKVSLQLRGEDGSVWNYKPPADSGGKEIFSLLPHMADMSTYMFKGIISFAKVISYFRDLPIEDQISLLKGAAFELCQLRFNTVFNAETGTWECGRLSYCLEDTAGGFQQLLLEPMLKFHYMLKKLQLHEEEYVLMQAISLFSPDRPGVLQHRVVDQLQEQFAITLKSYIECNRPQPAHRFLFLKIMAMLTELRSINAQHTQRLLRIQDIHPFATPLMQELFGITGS
Method in brief: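 HepG2 cells transiently transfected with GAL4-UAS reporter units and PXR-Gal4 chimera, exposed 24 h. Reporter mRNA quantified by RT-PCR, fluorescent labelling, HpaI digestion and capillary electrophoresis; gain of signal vs DMSO.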

[16] = biological target: Cellular tumor antigen p53 (Homo sapiens) (UniProt P04637); assay: ATG_p53_CIS: Attagene CIS-FACTORIAL HepG2 Assay for human p53 Transcription Factor (AID 2282994); conditions: HepG2 p53 cis-element reporter, Attagene mRNA; actives raise or lower the signal
Cellular tumor antigen p53 (Homo sapiens), sequence (P04637 whole entry, looked up): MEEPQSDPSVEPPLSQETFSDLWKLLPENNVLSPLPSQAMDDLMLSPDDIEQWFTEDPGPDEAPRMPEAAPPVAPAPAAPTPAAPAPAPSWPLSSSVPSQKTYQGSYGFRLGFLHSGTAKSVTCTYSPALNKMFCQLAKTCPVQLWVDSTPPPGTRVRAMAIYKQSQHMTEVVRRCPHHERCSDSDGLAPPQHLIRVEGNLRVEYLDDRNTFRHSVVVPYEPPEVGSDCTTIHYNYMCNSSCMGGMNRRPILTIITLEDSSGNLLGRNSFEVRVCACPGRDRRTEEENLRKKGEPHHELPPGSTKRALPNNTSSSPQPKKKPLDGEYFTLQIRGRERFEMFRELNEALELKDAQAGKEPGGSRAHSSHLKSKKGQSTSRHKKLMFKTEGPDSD
Method in brief: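 HepG2 cells transiently transfected with cis-regulated multiple reporter transcription units, dosed 24 h. Reporter mRNA measured by RT-PCR, 6-FAM primer extension, HpaI digestion and capillary electrophoresis; bidirectional fit relative to DMSO.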

[17] = BSK_3C_TissueFactor: BioMAP Diversity Plus: 3C Assay for Tissue Factor Biomarker Activity (AID 2282997); conditions: BioMAP 3C HUVEC, tissue factor biomarker readout; actives raise or lower the signal
Method in brief: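 ELISA read-out of Tissue Factor levels on human umbilical vein endothelium collected 24 h after chemical dosing. Gain or loss of signal was fitted relative to DMSO.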

[18] = biological target: human Retinoic Acid Receptor beta (RARb), RARB (gene 5915) (UniProt P10826); assay: ATG_RARb_TRANS: Attagene TRANS-FACTORIAL HepG2 Assay for human Retinoic Acid Receptor beta (AID 2283004; active = hit-call score of the fitted dose curve at least 0.9, where 1 is the maximum)
human Retinoic Acid Receptor beta (RARb), RARB (gene 5915), sequence (P10826 whole entry, looked up): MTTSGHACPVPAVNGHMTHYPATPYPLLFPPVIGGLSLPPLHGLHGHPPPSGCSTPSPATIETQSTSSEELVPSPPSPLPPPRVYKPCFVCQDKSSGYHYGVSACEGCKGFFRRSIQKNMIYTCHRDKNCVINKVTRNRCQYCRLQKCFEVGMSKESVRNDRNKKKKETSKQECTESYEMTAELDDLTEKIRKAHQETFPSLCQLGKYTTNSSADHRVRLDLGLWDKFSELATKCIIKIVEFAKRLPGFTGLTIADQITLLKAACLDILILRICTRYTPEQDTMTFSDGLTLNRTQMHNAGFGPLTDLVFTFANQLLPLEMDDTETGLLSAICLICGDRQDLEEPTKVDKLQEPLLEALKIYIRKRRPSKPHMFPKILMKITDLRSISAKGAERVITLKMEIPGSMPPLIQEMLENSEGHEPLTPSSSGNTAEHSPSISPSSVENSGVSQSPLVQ
Method in brief: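 Transient transfection of HepG2 with multiple reporter units → chemical dosing, 24 h → total RNA isolation → RT with oligo(dT) → reporter-specific PCR, 6-FAM primer extension, HpaI digest → capillary electrophoresis. Positive direction vs DMSO control.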

[19] = biological target: Peroxisome proliferator-activated receptor gamma (Homo sapiens) (UniProt P37231); assay: ATG_PPARg_TRANS: Attagene TRANS-FACTORIAL HepG2 Assay for human Peroxisome Proliferator-activated Receptor-gamma (PPARg) (AID 2283007; active = hit-call score of the fitted dose curve at least 0.9, where 1 is the maximum)
Peroxisome proliferator-activated receptor gamma (Homo sapiens), sequence (P37231 whole entry, looked up, the tested form may be a part): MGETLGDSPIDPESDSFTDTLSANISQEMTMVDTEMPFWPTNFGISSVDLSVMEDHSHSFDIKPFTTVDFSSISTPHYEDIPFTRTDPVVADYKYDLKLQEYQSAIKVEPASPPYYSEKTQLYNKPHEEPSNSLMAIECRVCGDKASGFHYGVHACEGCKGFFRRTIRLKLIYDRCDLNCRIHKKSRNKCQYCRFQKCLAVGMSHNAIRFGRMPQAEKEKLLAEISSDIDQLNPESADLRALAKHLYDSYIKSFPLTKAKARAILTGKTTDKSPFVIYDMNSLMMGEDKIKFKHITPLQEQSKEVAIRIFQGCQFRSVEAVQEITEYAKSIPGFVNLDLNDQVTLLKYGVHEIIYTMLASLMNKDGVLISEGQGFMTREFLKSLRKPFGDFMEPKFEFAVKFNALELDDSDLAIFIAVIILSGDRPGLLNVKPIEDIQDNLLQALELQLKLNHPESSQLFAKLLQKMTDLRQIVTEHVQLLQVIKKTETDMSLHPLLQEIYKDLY
Method in brief: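 Liver-derived HepG2 cells expressing an exogenous NR-Gal4 chimera alongside GAL4-UAS reporter genes; 24 h exposure. Fluorescence of reporter RT-PCR products, separated by capillary electrophoresis, gives mRNA induction relative to DMSO.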

[20] = biological target: human Retinoic Acid Receptor gamma (RARg), RARG (gene 5916) (UniProt P13631); assay: ATG_RARg_TRANS: Attagene TRANS-FACTORIAL HepG2 Assay for human Retinoic Acid Receptor gamma (RARg) (AID 2283009; active = hit-call score of the fitted dose curve at least 0.9, where 1 is the maximum)
human Retinoic Acid Receptor gamma (RARg), RARG (gene 5916), sequence (P13631 whole entry, looked up, the tested form may be a part): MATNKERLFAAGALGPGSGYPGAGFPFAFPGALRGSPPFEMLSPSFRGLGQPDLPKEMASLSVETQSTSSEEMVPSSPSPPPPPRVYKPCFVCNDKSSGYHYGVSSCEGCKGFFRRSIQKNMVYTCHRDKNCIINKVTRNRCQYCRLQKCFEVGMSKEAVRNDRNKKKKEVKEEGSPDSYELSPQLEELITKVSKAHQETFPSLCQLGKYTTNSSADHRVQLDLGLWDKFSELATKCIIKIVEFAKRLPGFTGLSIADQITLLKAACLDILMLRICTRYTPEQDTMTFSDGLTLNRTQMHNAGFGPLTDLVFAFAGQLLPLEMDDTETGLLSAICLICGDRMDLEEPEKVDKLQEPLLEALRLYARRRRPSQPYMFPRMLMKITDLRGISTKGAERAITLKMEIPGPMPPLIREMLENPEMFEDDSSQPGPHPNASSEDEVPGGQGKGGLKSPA
Method in brief: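 HepG2, RARg-GAL4 TRANS system, 24 h exposure; reporter mRNA by RT-PCR + CE fluorescence; increase over DMSO.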

Measured: AC50

O=S(=O)(O)c1ccc(N=Nc2c(O)ccc3cc(S(=O)(=O)O)ccc23)cc1
not listed: [16] | [17] | [18] | [19] | [20]
inactive: all other assays above

FC(F)=C(F)C(F)(F)C(F)(F)C(F)(F)C(F)(F)C(F)(F)C(F)(F)F
inactive: [1] | [2] | [3] | [4] | [5] | [6] | [16] | [17] | [7] | [8] | [9] | [10] | [11] | [12] | [18] | [13] | [14] | [19] | [15] | [20]
active: [5] 86.6 µM | [6] 267 µM

c1ccc2ncccc2c1
not listed: [4] | [11] | [13] | [15] | [18] | [19] | [20]
inactive: all other assays above

CCCCOC(=O)c1ccccc1
not listed: [5] | [10] | [12] | [13] | [18] | [20]
inactive: all other assays above

O=C(O)c1cccc(C[C@@H]2COc3ccc(OCc4nc5cc(F)ccc5s4)cc3[C@@H]2O)c1
active: [5] 32.3 µM | [6] 159 µM
not listed: [4] | [11] | [12] | [13] | [18] | [19] | [20]
inactive: all other assays above

CCCCCOC(C)=O
active: [14] 20.8 µM
inactive: [1] | [2] | [3] | [4] | [6] | [7] | [8] | [9] | [11] | [12]

NC(=O)N1c2ccccc2C=Cc2ccccc21
not listed: [10] | [11] | [16]
inactive: all other assays above
